Laboratory results as given in the supplement of paper PMC11417369.
± gives the standard deviation of the averaged measurements. In all, about 25,000 sequences were measured (“ln(normalized median fluorescence intensity)”: median about 8.9, highest 2% from about 10 on). Shown is part of a subset that was picked to be rich in the highest values.

tested on: PfAP2-LT AP2 domain (GST-tagged); experiment: gcPBM binding intensity (ln(normalized median fluorescence intensity)); higher = stronger DNA binding
How it was run: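 An Agilent 4 × 180k array carrying primer-extended double-stranded 36-bp intergenic genomic probes and negative controls received GST-tagged P. falciparum DNA-binding domains expressed in E. coli, about 25 μg on average, for 1 h. The binding buffer contained 1× PBS, 1% milk, 0.2 mg/ml BSA, 0.5% salmon testes DNA and 0.03% Triton X-100. Binding intensity is the top Masliner-normalised natural-log median intensity across replicate spots of either probe orientation, read after Alexa488 anti-GST antibody staining and a 488 nm scan.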

Sequence	gcPBM binding intensity (ln)
TATAATGATGATGATAGTACGTATGAGTAAGAAAAA [XGTACX_site31]	8.99 ± 0.54
TACACATACACATACACACGCATAGAAACATACGAA [CACACA_site2137]	9.48 ± 0.33
ATAAAAAAAGGACACACACACATATATTTATTTATA [CACACA_site7438]	9.71 ± 0.19
CCATAAAAAGGATACACACACACACCGACATATATA [CACACA_site4653]	10.2 ± 0.23
TATATATATATATATACACACACACCCATATATATA [CACACA_site8812]	9.85 ± 0.18
ATAGTATACAGACACACACACACACCGATATATATA [CACACA_site8511]	10.1 ± 0.13
ATTTTTTATGGACAAAAGACCTCTGATGTAAATATA [CACACA_negctrl_site1081]	8.38 ± 0.4
GTTTGAATGGCGCACTGTACACATATATACATATAG [XGTACX_site8619]	9.13 ± 0.26
AGTATACGCAGACACACACACACATATATATATATA [CACACA_site1735]	10.22 ± 0.042
TTTTCCCTCTTATTCACACAAAAAAAATAAAATAAA [CACACA_site4656]	8.2 ± 0.42
TATATATATATATAATGTACAAACTCCTTTATATAT [XGTACX_site4545]	9.05 ± 0.2
ATAAAAATTTAAAAAGAACACACGAAAGAAGGACTT [CACACA_site3929]	9.01 ± 0.53
TAATTTAGTATCTTTACATGCGGGCATTATGTCATA [TGCATGCA_site167]	8.74 ± 0.4
GATGCACTTTAAAAATGTACTTATACCTTTAATTGT [XGTACX_site6395]	8.76 ± 0.41
TATATACATAAACACACACACACATATATATATATA [CACACA_site8707]	9.89 ± 0.2
AAAAATATGCTTCCATGTACTTAAAAAAAAAATTTA [XGTACX_site3617]	8.34 ± 0.47
TTTCTAATTTATATCACACACATATATAAATAGTAA [CACACA_site6156]	8.72 ± 0.42
TAATTATGCAGACACACACACACACGCAACTAAAAA [CACACA_site7253]	10 ± 0.3
TTTTTTTTTTTAAGGTGTACAATAAAAATTTATGCA [XGTACX_site8860]	8.23 ± 0.35
AAAAAAAAAAAACACACACACACACCCACAAAATAT [CACACA_site1447]	10.31 ± 0.028
AAAAATTTGGCATACACACACACACCCACACCCACA [CACACA_site587]	10.03 ± 0.042
GTTATTGAAAAAATAGTGCAATATAACAAAGTAAAA	8.85 ± 0.48
AAAAAAAACGAACACACACACAAATATGTAAAAATA [CACACA_site6673]	9.87 ± 0.28

Sequence	gcPBM binding intensity (ln)
AAATTGTCAAAACACGCACACACATATACATAATAA [CACACA_site1743]	9.62 ± 0.36
TGCAGTCTGGAGAAACGTACATAGTATCTGGTAGCT [XGTACX_site4937]	8.94 ± 0.57
TGAACACCCACAAATACACACAAAAAAAATAAATAA [CACACA_site248]	9.28 ± 0.51
TTTTGAAGAAAATTCTTTTTTTTTTTTTTTTGTAAA [CACACA_negctrl_site102]	7.76 ± 0.65
TGATTTGTGCCGATTTGTACACATTTATATATATAT [XGTACX_site2154]	9.13 ± 0.35
AAAAATAAATTTAGTTGTACTTTATTATTTTAAATA [XGTACX_site3067]	8.28 ± 0.37
TGCAATTGTAAAGGCGCACACATATATATATATATA [CACACA_site4894]	10.2 ± 0.13
TTGGTCTTTTAAAAAAGTACAAAAAAAAAAAAAAAA [XGTACX_site1665]	8.08 ± 0.55
TATACTCATATATAAACACACAAAAAAAAAAAAAAA [CACACA_site5165]	8.72 ± 0.45
AAAAATTATGGACACACACACATATATATATATATT [CACACA_site4717]	9.8 ± 0.11
ATATATATATATATATGTACATATTTCTCCATTTTT [XGTACX_site2869]	9.61 ± 0.39
ATATAACATAGACACACACACATATAAATATATTAT [CACACA_site7865]	9.67 ± 0.14
TTCTTTTTAAATTACACACACATATATATATGTATA [CACACA_site3515]	9.32 ± 0.41
ATTAAACCGTGGGAGCACACACACACACACACACAT [TGCATGCA_negctrl_site72]	10.6 ± 0.4
TATATATATAAACACACACACATATATATATATATA [CACACA_site4584]	9.94 ± 0.14
TACACAAATATATATATATATATATATATATATATA [XGTACX_negctrl_site305]	10 ± 0.5
TTTTTTAAATAATATTGTACAAAAAATGTATAAATA [XGTACX_site3010]	8.44 ± 0.42
AAAACAGACAAACACACACACACATATATATATATA [CACACA_site3393]	10.37 ± 0.071
TTATATATATTTAAAAAAATAACATAAATAAATAAA [CACACA_negctrl_site347]	8.29 ± 0.52
TATACAGGAATATTTTTACACACTAATAATTATAAA [CACACA_site8477]	8.73 ± 0.5
GTTTTATAAAAAGGCGCACACATATACATAAATATA [CACACA_site1864]	9.37 ± 0.47
CAAGGAACCAGACACACACACATAAATGTATATATA [CACACA_site752]	9.62 ± 0.47
CATAAAAATGAACATACACACATATATATATATATA [CACACA_site2498]	9.8 ± 0.17

Sequence	gcPBM binding intensity (ln)
TTTGAATACTGAATGGTGCAAATTGTTCTCCCCATG	8.67 ± 0.57
CATATATATAAATACACACACACACCCCTTATAATT [CACACA_site4064]	10.2 ± 0.15
TATATACATATATACACACACATATATATATATATA [CACACA_site2805]	9.905 ± 0.0071
ATACGAAGTACGTACACACACTTATATGTTACTAAA [CACACA_site7812]	9.26 ± 0.33
ACATAATAAAAAAAACGTACAAATAGGTTTTTCATA [XGTACX_site6645]	8.85 ± 0.57
TGTTTATTTAATAATATTTTTTTTTTTATTATATTA [XGTACX_negctrl_site56]	8.31 ± 0.54
AAAAAAAAAAGACACACACACATAGACCTCCAATAG [CACACA_site7646]	9.79 ± 0.25
ATAATTTTCCATATTTGTACATATTTTTTTCCCTTG [XGTACX_site8146]	8.92 ± 0.59
AACCAGTTGATGTGTACACATATAGTAATAATTTTA [CACACA_site5564]	9.16 ± 0.52
CATACATACAAACACACACACATATATATACATACA [CACACA_site852]	10.1 ± 0.38
ATAAAAAGGAGACACACACACACACGCATATTTATA [CACACA_site6551]	10.3 ± 0.26
AAAAAAAAAATATACACACACACATACACATAAATA [CACACA_site3808]	9.92 ± 0.21
ATAAATAAAACAACAGTGCAATAAAATTAGTTGAGG	9.07 ± 0.54
CACGCGCACCAACACACACACACACCCATATATATA [CACACA_site2204]	10.3 ± 0.4
ATGCATATATTTATGTGTACATATATTTGTAGGGGG [XGTACX_site6063]	10.2 ± 0.36
GGTATACACAAGTATACACACATATAAATATAAATA [CACACA_site7511]	9.16 ± 0.49
GCCTTCCTTCTAAATGCACACGGAAAGTATAAATGT [CACACA_site8797]	9.04 ± 0.31
AAAAAAAAAAGACACACACACATATTTATTTATATA [CACACA_site6484]	9.67 ± 0.4
CACAGACACGGACACACACACACACCGATATATATA [CACACA_site4353]	9.88 ± 0.24
AAAAAATTATATAATAATAGAACTATACATTTTATT [GTGCAC_negctrl_site645]	8.44 ± 0.47
TGCACGCACAGACACACACACAACTAAAAAATAATG [CACACA_site7250]	9.54 ± 0.49
TAATAAAGTGAATAATGTACATTTTATTTATTATAT [XGTACX_site6614]	8.62 ± 0.45
AAAAAATACAAACACACACACACACCCATATATATA [CACACA_site3560]	10.21 ± 0.057

Sequence	gcPBM binding intensity (ln)
TTTGTTTTTAATTTCGCACACACCTTGTGGAAAAAA [CACACA_site577]	8.98 ± 0.3
ATTATTTTATATACATGTACATATTATATATAAAAG [XGTACX_site2735]	8.51 ± 0.42
CACGCGAACATACATACACACACATATATATATATG [CACACA_site7951]	9.69 ± 0.35
CACACGCACGAACACACACACACACGCATATAAATA [CACACA_site6302]	10.2 ± 0.3
TACACAGACGGACACACACACACACTAGAAAAAAAA [CACACA_site4435]	10.1 ± 0.59
CAAAAAATGAAACACACACACACACCCATAAATAAA [CACACA_site1231]	10.12 ± 0.035
AAAGAAAAAAAAAACACACACACACCCATTCAATAT [CACACA_site38]	10.29 ± 0.035
CACAAAAATAGACACACACACATATAAATAAATATA [CACACA_site6598]	9.7 ± 0.38
AATTAAATTATAAGCACACACATATATATATATATA [CACACA_site3351]	9.81 ± 0.057
ATTTTAACTCCCCTTAATCTATTGTATATATATATA [CACACA_negctrl_site208]	8.88 ± 0.29
TAATAAATGACAAATTAACACACATATATTATATAT [CACACA_site9294]	8.98 ± 0.36
AAAAAAAAAAATACTCGTACATAAACCTATACATTT [XGTACX_site6494]	8.83 ± 0.45
AATCCACAAAGACACACACACACATATATATATATA [CACACA_site1269]	10.2 ± 0.23
TGAACAACTATTACTGCACACATTCTTACACTATAT [CACACA_site4533]	9.41 ± 0.45
TACATTTTATGCATTTGTACACAAATAAATAAATAA [XGTACX_site2652]	8.49 ± 0.42
ATTTTAGATGAAAAAGCACACAACATATATATATAT [CACACA_site2295]	9.44 ± 0.38
GGAAATTAACAGAACACAATGTAACAATTTCTAACA [CACACA_negctrl_site1250]	8.85 ± 0.4
ATCAAGCACGGACACACACACACACCCAGACCCCCA [CACACA_site4360]	10.19 ± 0.099
CACTAAAATGGACACACACACACACCGATATATATA [CACACA_site6139]	10.1 ± 0.23
AAAAAAAAAAGACACACACACACAAATACATACACA [CACACA_site6472]	10.2 ± 0.042
